Out of some 1,300 compounds screened, about 380 (29%) were called active. Inconclusive results (about 37%) are left out. Calls follow the shape of the dose curve; as a rule, active = well fitted inhibition curve with a large enough effect; inconclusive = small, poorly fitted or top-dose-only effect; inactive = flat fitted curve, though single readings scatter. This is one part of the list. Entries that show only a call come without a potency.
Molecular target: Thyrotropin receptor (Homo sapiens) (UniProt P16473)
Sequence (P16473 whole entry, looked up): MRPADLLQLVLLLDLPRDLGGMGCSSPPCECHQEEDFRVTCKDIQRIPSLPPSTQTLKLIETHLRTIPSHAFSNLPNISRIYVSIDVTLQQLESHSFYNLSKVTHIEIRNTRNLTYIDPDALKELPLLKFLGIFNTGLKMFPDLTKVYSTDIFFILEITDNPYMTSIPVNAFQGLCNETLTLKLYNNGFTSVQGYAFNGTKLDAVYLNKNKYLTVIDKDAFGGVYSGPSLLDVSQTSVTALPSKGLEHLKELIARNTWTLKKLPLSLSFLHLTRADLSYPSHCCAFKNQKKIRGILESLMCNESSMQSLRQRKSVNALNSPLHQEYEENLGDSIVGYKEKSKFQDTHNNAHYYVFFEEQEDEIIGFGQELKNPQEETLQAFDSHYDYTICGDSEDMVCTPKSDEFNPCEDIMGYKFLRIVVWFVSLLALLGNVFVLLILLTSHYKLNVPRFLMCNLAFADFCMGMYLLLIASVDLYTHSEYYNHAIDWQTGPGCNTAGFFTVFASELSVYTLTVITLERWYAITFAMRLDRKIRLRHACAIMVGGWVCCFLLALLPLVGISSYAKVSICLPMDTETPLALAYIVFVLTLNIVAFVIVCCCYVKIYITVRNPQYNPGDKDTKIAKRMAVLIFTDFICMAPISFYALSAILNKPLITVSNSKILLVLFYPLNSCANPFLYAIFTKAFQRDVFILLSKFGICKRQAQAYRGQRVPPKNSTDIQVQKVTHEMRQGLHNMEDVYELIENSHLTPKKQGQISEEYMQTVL
Assay: qHTS for antagonists of the Thyroid Stimulation Hormone Receptor: Hit Validation in Primary Screen; also: nearly all actives have a fitted effect of over 80% in size
Conditions: TSHR-expressing cells, cAMP antagonist mode; series mostly up to 58 µM
Outline: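 Competitive HTRF detected cAMP in lysates of TSHR cells, read 30 minutes after antibody and d2 addition at room temperature. Before lysis, cells had 2 hours at 37 deg C with compound plus EC80 TSH, 4nM final.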
Potency is read from the fitted curve at half-maximal effect.

| SMILES | Potency |
| --- | --- |
| O=C(Nc1ccc2oc(-c3ccccc3F)nc2c1)c1ccc2c(c1)OCCO2 | 30.1 µM (active) |
| Cc1ccc(-n2[nH]c(C)c(/C=N/Nc3ccc([N+](=O)[O-])cc3[N+](=O)[O-])c2=O)cc1C | 2.39 µM (active) |
| OCCSc1nnc(Nc2ccccc2)s1 | inactive |
| CCn1c(=S)sc2c(=O)n(CC(=O)Nc3ccccc3OC)c(C)nc21 | inactive |
| O=S(=O)(Nc1ccc(O)c(Sc2nc3ccccc3s2)c1)c1cccc2ccccc12 | 37.9 µM (active) |
| O=C(CSc1nnc(-c2ccncc2)n1Cc1ccco1)Nc1nc(-c2ccccc2)cs1 | 21.3 µM (active) |
| N#Cc1c(Cl)nsc1NC(=O)c1ccccc1 | 7.57 µM (active) |
| Cc1ccc(S(=O)(=O)NCCNc2ccc([N+](=O)[O-])cc2)cc1 | inactive |
| O=C(CSc1ccc(F)cc1)N1CCC(c2nc3ccccc3s2)CC1 | 37.9 µM (active) |
| Cc1cc(C(=O)CCl)c(C)n1CCc1ccccc1 | 30.1 µM (active) |
| Cc1cccc(-c2noc(CN(C)C(=O)c3ccco3)n2)c1 | inactive |
| Fc1ccc2[nH]c3c(N4CCN(Cc5ccc6c(c5)OCO6)CC4)ncnc3c2c1 | 23.9 µM (active) |
| CC(=O)Nc1ccc(-c2csc(NC(=O)Nc3ccccc3)n2)cc1 | 37.9 µM (active) |
| CS(=O)(=O)c1ncc(Cl)c(C(=O)Nc2ccc3ccccc3c2)n1 | 30.1 µM (active) |
| CCSc1ncc(Cl)c(C(=O)Nc2ccccc2OC)n1 | inactive |
| Cc1ccc(C(=O)Nc2cccc([N+](=O)[O-])c2)cc1S(=O)(=O)Nc1ccc(NC(=O)c2ccccc2)cc1 | inactive |
| COc1cc(C(=S)N2CCCC2)ccc1OCc1ccc(C)cc1 | inactive |
| CCOc1ccccc1/C=C/c1onc(C)c1S(=O)(=O)N1CCC(C(=O)N2CCCCCC2)CC1 | inactive |
| COc1ccccc1N1CCN(c2nc(C)nc3c2oc2ccccc23)CC1 | 26.9 µM (active) |
| O=C(NC(Nc1nc2ccc([N+](=O)[O-])cc2s1)(C(F)(F)F)C(F)(F)F)c1cccnc1 | 7.57 µM (active) |
| Cc1ccccc1-n1nnnc1SC1CCOC1=O (stereo not drawn) | inactive |
| Cc1ccc(NC(=S)c2nc3ccccc3s2)cc1 | inactive |
| c1ccc(CNc2ncnc3scc(-c4cccs4)c23)nc1 | 21.3 µM (active) |
| Cn1c(CNC(=O)C(Cc2ccccc2)NC(=O)c2ccccc2)cc(=O)n(C)c1=O (stereo not drawn) | inactive |
| CC(C)(C)c1ccc(C(=O)CC(Sc2ccc(Cl)cc2)C(=O)O)cc1 (stereo not drawn) | 37.9 µM (active) |

| SMILES | Potency |
| --- | --- |
| Cc1noc(C)c1COc1ccccc1C(=O)N(C)Cc1ccc(C(C)(C)C)cc1 | 30.1 µM (active) |
| N#Cc1nc(-c2ccccc2)oc1N1CCN(C(=O)c2ccco2)CC1 | inactive |
| Brc1ccc(-c2nnc(-c3cccc(Br)c3)o2)cc1 | inactive |
| COc1ccc(NC(=O)CCC2CCCCC2)cc1S(=O)(=O)N1CCCCC1 | 37.9 µM (active) |
| Cc1ccc(NC(=O)Cn2nnc(C(=O)NCCc3ccccc3)c2N)c(C)c1 | inactive |
| CN(C)S(=O)(=O)c1ccc(C(=O)Nc2nc(-c3cccs3)cs2)cc1 | 19 µM (active) |
| CC1CC1C(=O)N1CCN(S(=O)(=O)c2cc(C(F)(F)F)cc(C(F)(F)F)c2)CC1 (stereo not drawn) | 30.1 µM (active) |
| CN(C)S(=O)(=O)N1CCN(c2ccnc3cc(Cl)ccc23)CC1 | inactive |
| Cc1ccc(-n2[nH]c(C)c(/C=N/Nc3ccc([N+](=O)[O-])cc3[N+](=O)[O-])c2=O)cc1 | 6.75 µM (active) |
| Cc1ccc(CS(=O)(=O)c2ncc(Cl)c(C(=O)Nc3nnc(C(C)C)s3)n2)cc1 | 23.9 µM (active) |
| O=C(CSc1n[nH]c(=O)n1C1CC1)c1ccc2c(c1)OCCO2 | inactive |
| O=C1C=C(c2ccc3[nH]ccc3c2)C[C@@H](c2ccc(Cl)cc2)C1 | inactive |
| COc1ccc(-n2c(SCC(=O)Nc3cc(C)on3)nc3c(c2=O)SCC3)cc1OC | inactive |
| O=C(CC1C(=O)NCCN1Cc1cccc(F)c1F)NCCCC1CCCC1 (stereo not drawn) | inactive |
| CC(=O)OCCNc1cc(Sc2nc3ccccc3[nH]2)c2nonc2c1[N+](=O)[O-] | 26.9 µM (active) |
| CCOC(=O)c1c(NC(=O)/C=C/C(=O)O)sc(C)c1-c1ccc(Cl)cc1 | 21.3 µM (active) |
| O=C(CCc1ccccc1)N1CCN(Cc2ccc(F)cc2Cl)CC1 | inactive |
| CCN(c1ccccc1)S(=O)(=O)c1ccc(NC(=O)c2nc(S(C)(=O)=O)ncc2Cl)cc1 | 26.9 µM (active) |
| O=[N+]([O-])c1ccc(NC(=S)NCc2ccc(F)cc2)cc1 | 9.53 µM (active) |
| CC1=CCC2C(=O)N(c3ccc(C(=O)Nc4ccccc4Cl)cc3)C(=O)C2C1 (stereo not drawn) | inactive |
| CCOc1ccccc1NC(=O)C1(S(=O)(=O)c2ccc(Cl)cc2)CC1 | inactive |
| CC(C)Nc1nc(SC(C)C(=O)Nc2ccccc2)nc(N(C)C)n1 (stereo not drawn) | inactive |
| COc1ccc(C(=O)Nc2ccc(Cl)c(S(=O)(=O)Nc3ccccc3OC)c2)cc1 | 12 µM (active) |
| CCOC(=O)N1CCN(C(=O)CCc2ccccc2)CC1 | inactive |
| CCOC(=O)N1CCN(C(=O)c2ccc(NS(=O)(=O)c3ccc(C)cc3)cc2)CC1 | inactive |

| SMILES | Potency |
| --- | --- |
| O=c1[nH]c(C2CCN(S(=O)(=O)c3cccc(Cl)c3)CC2)nc2c1nnn2Cc1ccccc1 | inactive |
| COc1ccc(-c2csc(/C(C#N)=C\c3ccc(O)c([N+](=O)[O-])c3)n2)cc1OC | 1.9 µM (active) |
| CN1C(=O)/C(=C/c2ccc(OCc3ccccc3F)cc2)NC1=S | inactive |
| COc1ccc(CCNc2ncnc3sc(C)cc23)cc1OC | 19 µM (active) |
| O=C(Cn1ncc(Cl)c(Cl)c1=O)N1CCN(S(=O)(=O)c2ccc3ccccc3c2)CC1 | 9.53 µM (active) |
| Cc1cc(=O)[nH]c(SCC(=O)Nc2ccc(Br)cc2)c1C#N | 7.57 µM (active) |
| CCOc1ccc(CCNC(=O)c2ccc3c(=O)[nH]c4c(C(=O)NC(C)C)sc(=S)n4c3c2)cc1 | 6.01 µM (active) |
| O=C(COc1ccc(Cl)cc1Cl)Nc1ccc(C(=O)Nc2ccccc2C(=O)O)cc1 | 23.9 µM (active) |
| N/C(=N\OC(=O)Nc1ccccc1)c1cccc(C(F)(F)F)c1 | inactive |
| CN(C)/C=C(/C(=O)c1ccc(Cl)cc1)S(=O)(=O)c1ccc(Cl)cc1 | inactive |
| COc1ccc(-c2cc(C3CCN(c4cc(Cl)nc(N)n4)CC3)[nH]n2)cc1 | 37.9 µM (active) |
| O=S(=O)(Nc1cccc(-n2cnnn2)c1)c1ccccc1C(F)(F)F | inactive |
| COc1cccc(NC(=S)N2CCCN(Cc3ccc(F)cc3)C2)c1 | inactive |
| CCSc1ccc(C(=O)Nc2ccc(Br)cn2)cc1[N+](=O)[O-] | inactive |
| Cc1cc(OCc2cc(C(=O)NCc3csc(C(C)C)n3)no2)cc(C)c1Cl | inactive |
| CCOc1ccc(CNC(=O)CCCn2nc(CC)n3c(cc4occc43)c2=O)cc1 | inactive |
| CC1CCCC(NC(=O)CN2C(=O)COc3ccccc32)C1C (stereo not drawn) | inactive |
| COc1cccc(COc2cc3ccccc3nc2C)c1 | 23.9 µM (active) |
| COc1ccccc1NC(=O)NNC(=O)CCN1CCOCC1 | inactive |
| O=C1c2cccc3c(O)ccc(c23)C(=O)N1c1ccc(Cl)cc1 | 30.1 µM (active) |
| Cc1cccc(NC(=O)CCN2CCN(C)CC2)c1 | inactive |
| C/C(=N\NC(=O)c1nnn(-c2nonc2N)c1-c1ccc(Cl)c(Cl)c1)c1ccncc1 | inactive |
| Cc1ccc(NC(=O)c2cccc(OCc3c(C)noc3C)c2)cc1S(=O)(=O)Nc1ccccc1Cl | inactive |
| Cc1ccc(S(=O)(=O)N2CCN(C(=O)CCn3cncn3)CC2)cc1 | inactive |
| CCOc1ccnc2c1c(=O)n(Cc1cc(OC)cc(OC)c1)c(=O)n2C | inactive |

| SMILES | Potency |
| --- | --- |
| COc1cccc(CNC(=O)c2nnn(CC(=O)Nc3cc(Cl)ccc3C)c2N)c1 | inactive |
| O=C(NC(Nc1nc2ccc([N+](=O)[O-])cc2s1)(C(F)(F)F)C(F)(F)F)c1ccccc1 | 0.953 µM (active) |
| CC(C)Cc1nc2oc3c(Cl)ncnc3c2c2c1CCC2 | 23.9 µM (active) |
| CC(=O)Oc1c(C)cc(Cl)cc1C(=O)Nc1ccc([N+](=O)[O-])cc1Cl | 0.478 µM (active) |
| CCc1nn(CC(=O)N2CCCCCC2)c(=O)c2cc3ccccc3n12 | inactive |
| O=C(NC(=S)Nc1ccccc1)c1cc(-c2ccccc2)nc2ccccc12 | inactive |
| CCC(C)Sc1ccc(-c2nc3ccc(C)cn3c2NCc2ccccc2)cc1OC (stereo not drawn) | 21.3 µM (active) |
| Clc1ccc(C2Nc3cccc4cccc(c34)N2)cc1 | inactive |
| COc1cc(/C=C(\C#N)c2nc3ccccc3s2)cc([N+](=O)[O-])c1O | 7.57 µM (active) |
| O=C(Nc1ccc(C(F)(F)F)cc1)c1csc(-c2ccncc2)n1 | 60.1 µM (active) |
| COc1ccc(/C=C/C(=O)Nc2nc(C)cc(C)n2)cc1OC | inactive |
| COc1ccc(-c2cc(-c3nc4ccccn4c3NCc3ccccc3)ccc2OC)cc1 | 2.69 µM (active) |
| CCCCOCCCNc1ncnc2c1[nH]c1ccccc12 | 30.1 µM (active) |
| COc1ccc(CNCc2cc(C)c(OC)cc2C)c(OC)c1 | inactive |
| COc1ccc(CN(C)C(=O)COC(=O)c2ccc(-c3ccccc3)cc2)c(OC)c1OC | 23.9 µM (active) |
| CC1(C)CC(=O)c2c(nc3ccccc3c2N)C1 | inactive |
| O=C(NC1CCCCC1)c1cc(-c2ccccc2O)on1 | inactive |
| Cc1ccccc1NC(=O)C1(C)Cc2ccccc2C(=O)O1 (stereo not drawn) | inactive |
| Cc1sc2ncn(CC(=O)NCCCC(=O)NCc3ccc(F)cc3)c(=O)c2c1C | inactive |
| CCN(C(=O)CSc1nnc(-c2ccccc2)o1)c1c(N)n(Cc2ccccc2)c(=O)[nH]c1=O | inactive |
| O=C1C(Nc2ccc(O)cc2)=C/C(=N/S(=O)(=O)c2cccs2)c2ccccc21 | 30.1 µM (active) |
| NS(=O)(=O)c1ccc(CNC(=O)CCS(=O)(=O)Cc2ccccc2)cc1 | inactive |
| CCCn1nnc(NC(=O)C(C)Oc2ccc(Cl)cc2Cl)n1 (stereo not drawn) | inactive |

Reference: PubChem BioAssay AID602292 (National Center for Advancing Translational Sciences (NCATS), 2012)
